15 compounds from PubChem BioAssay AID504466 (National Center for Advancing Translational Sciences (NCATS), 2011) can be followed below.

Among all 330,000 compounds or so, about 4,200 (1.3%) were called active. Another 6% or so got no clear call; they are omitted. Calls follow the shape of the dose curve; as a rule, active = well fitted activation curve with a large enough effect; inconclusive = small, poorly fitted or top-dose-only effect; inactive = no such curve, though single readings can be large or run the other way. The list comes from a sample in which actives are over-represented; it also holds similar structures and randomly drawn compounds. A call without a number means that no potency is given here.
Potency is read from the fitted curve at half-maximal effect.

The nature of the assay: qHTS screen for small molecules that induce genotoxicity in human embryonic kidney (HEK293T) cells expressing luciferase-tagged ELG1. Also: nearly all actives have a fitted effect of over 60% in size. The note with it: HEK293T ELG1-luciferase reporter, luminescence, 16 h; series mostly up to 46 µM. From the text:
NIH Molecular Libraries Probe Production Network [MLPCN] NIH Chemical Genomics Center [NCGC] MLPCN Grant: 1 R03 MH092164-01 Assay Provider: Kyungjae Myung, NHGRI, NIH Keywords: MLPCN, qHTS, NCGC, genotoxicity, cancer Assay Overview: Cancer cells divide rapidly compared to normal cells in the body. During cell division, cancer cells need to duplicate their genome by DNA replication. The failure of genome duplication leads to cancer cells' death. Therefore, inhibitors of DNA replication could specifically kill cancer cells. Based on this concept, many chemotherapeutic agents were developed and have been used to treat cancer patients. However, there are a limited number of agents available in the clinical setting, and some of those that do exist have low efficacy and severe side effects. Therefore, if we can find the compounds that effectively block DNA replication either by directly damaging DNA or by inhibiting other cellular mechanisms, the options for cancer treatment will be broadened. With this in mind, we developed a quantitative high-throughput ELG1-luciferase reporter gene assay. Since the level of human ELG1 protein is enhanced in response to genetic stresses, increases in luciferase activity can be used to identify compounds that cause genetic stress.
Assay Protocol Summary: For genotoxicity screening, 2,000 cells in 5 uL/well were dispensed into white, solid-bottom 1536-well plates using a solenoid-based dispenser. Following transfer of 23 nL compound or DMSO vehicle by a pin tool, the plates were incubated 16 hr at 37 °C and 5% CO2. 5 ul ONE-Glo (Promega) was then added to each plate and following a 30 min incubation at room temperature, luciferase activity was quantified on a ViewLux CCD-based plate reader.
In the case of `COc1ccc(C2CC(c3cccs3)=NN2c2nc(C)c(C(C)=O)s2)cc1OC` (stereo not given), the Potency is 20.6 µM (active).
Regarding `COC(=O)[C@@H]1C(OC(=O)c2ccccc2)CC2CCC1N2C` (stereo not given in full), the Potency entry was “inactive”.
Then `CCC(=O)c1ccc(OCC(=O)N2CCN(CC(=O)Nc3ccc(C)cc3)CC2)cc1`, with “inactive”; and `C[C@]12CC[C@H](O)CC1=C([N+](=O)[O-])CC1C2CC[C@@]2(C)C1CC[C@@H]2O` (stereo not given in full), with “inactive”; and `CN(C)C(=O)Oc1ccc2c(c1)O/C(=C\c1ccccc1)C2=O`, with 20.6 µM (active).
As to `CCOC(=O)c1c(-c2ccccc2)oc2ccc(OC(=O)N(C)C)cc12`, the Potency entry is “inactive”.
Then `O=C(OCC(=O)c1cccs1)C1=COCCO1`, with 18.4 µM (active).
Then `COC1=CC=C2[C@H]3Cc4ccc(OC)c5c4[C@@]2(CCN3C)C1O5` (stereo not given in full), with “inactive”; and `CN(C)C(=O)Oc1ccc(OCc2cccc[n+]2C)cc1`, with “inactive”; and `CC[N+](C)(CC)CCC[n+]1c(-c2ccccc2)c2cc(N)ccc2c2ccc(N)cc21`, with “inactive”.
With `CC[C@H]1CN2CCc3cc(OC)c(OC)cc3[C@@H]2C[C@@H]1C[C@H]1NCCc2cc(OC)c(OC)cc21` the entry was “inactive”; with `c1cc2c(cc1C1OCC3C(c4ccc5c(c4)OCO5)OCC13)OCO2` (stereo not given), “inactive”; with `O=C(/C=C/c1cccs1)c1cc(Cl)ccc1OC(=O)N1CCOCC1`, “inactive”.
As for `Oc1ccc2c3c1OC1[C@H](O)CC[C@@]4(O)[C@@H](C2)N(CC2CC2)CC[C@]314` (stereo not given in full), the Potency entry is “inactive”.
With `O=C(OCCN1CCOCC1)C1(c2ccccc2)CCCC1` the entry was “inactive”.
